40 molecules from PubChem BioAssay (Tox21) can be followed below.

Where “and” joins values, the source holds several entries; their conditions need not be identical. Identical values can stand only once. Inconclusive results are not listed. Where a call stands in place of a potency, no number is given. Where a structure was tested more than once in an assay, its records may differ in their call. Calls of active or inactive are those of the source. Calls follow the shape of the dose curve; as a rule, active = well fitted activation curve with a large enough effect in the repeat runs; inconclusive = weak or mixed curves; inactive = flat fitted curve, though single readings scatter.
Potency is read from the fitted curve at half-maximal effect.

A short description of this assay: A CellTox Green Cytotoxicity Assay to monitor cytotoxicity in HepG2 cells - 32 hour (AID 1224883). Also: nearly all actives have a fitted effect of over 50% in size. Particulars: CellTox Green fluorescence; series mostly up to 76.8 µM; cytotoxicity increase: at the top concentration. From the text:
National Center for Advancing Translational Sciences [NCATS]
NIH Chemical Genomics Center [NCGC]
U.S. Environmental Protection Agency [EPA]
National Institutes of Environmental Health Sciences [NIEHS]
National Toxicology Program [NTP]
Cell-based models are critical for drug discovery. Determining the natural cytotoxic effects resulting from test compounds is an essential research activity. A CellTox Green Cytotoxicity Assay to monitor cytotoxicity in real time of continues cell culture during 40 hours of the compound treatment was used to screen Tox21 10K library compounds in HepG2 cells. CellTox Green Cytotoxicity Assay is a nonlytic, homogeneous, biofluorescent method to measure cytotoxicity in cell culture after experimental manipulation. The assay system uses a proprietary asymmetric cyanine dye that is excluded from viable cells but preferentially stains the dead cell's DNA. […] Viable cells produce no appreciable increases in fluorescence. Therefore, the fluorescence signal produced by the binding interaction with dead cell DNA is proportional to cytotoxicity.
The mixture of HepG2 cell suspension and reagents were dispensed at 600cells/6 ul/well in 1536-well tissue culture treated black solid bottom plates using a Multidrop dispenser. After the assay plates were incubated at a 37 C/5% CO2 incubator for 5 hours, 23 nL of compounds dissolved in DMSO, positive and negative controls was transferred to the assay plate by a pintool work station. The plates were incubated at 37 C for 40 hours. The fluorescence intensity were measured at 0h, 8h, 16h, 24h, 32h and 40h time points using ViewLux plate reader during compound treatment.
In the case of `O=C(O)C1=NN(c2ccc(S(=O)(=O)O)cc2)C(=O)C1`, the Potency entry was “inactive”.

Regarding `O=C1CCCCCCCCCCC1`, the Potency result was “inactive”.

Take `O=C(O)Cc1c[nH]c2ccccc12`: the Potency result is “inactive”.

On to `NC1CCCCC1N` (stereo not given), for which the Potency entry was “inactive”.

With `OCCOCCOCCOCCOCCO`, the Potency result is “inactive”.

Take `Oc1ccc(Cc2ccccc2O)cc1`: the Potency result was “inactive”.

`Cc1ncc(CO)c(CO)c1O`: the Potency result was “inactive”.

In the case of `CCCOCC(C)O` (stereo not given), the Potency entry is “inactive”.

For `CC1(C)C(=O)N(Cl)C(=O)N1Cl`, the Potency result was “inactive”.

On to `COc1c2ccoc2cc2oc(=O)ccc12`, for which the Potency entry is “inactive”.

As to `O=C1OC(=O)c2c(Cl)c(Cl)c(Cl)c(Cl)c21`, the Potency result is “inactive”.

On to `COC(=O)OC`, for which the Potency entry was “inactive”.

As for `CN=C(NC#N)NCCSCc1nc[nH]c1C`, the “cytotoxicity increase” value was 5.89% (inactive).

On to `CCCCCCCC(=O)O`, for which the Potency result is “inactive”.

`CC(=O)OCCC(C)C`: the Potency entry was “inactive”.

For the molecule `OCC(O)CS` (stereo not given), the Potency entry is “inactive”.

In the case of `Cc1ccc([N+](=O)[O-])cc1N`, the Potency entry was “inactive”.

Regarding `Nc1nc(N)c2nc(-c3ccccc3)c(N)nc2n1`, the Potency was 49.5 µM (active) and 49 µM (active).

For `Cc1ccc(C(C)C)cc1`, the Potency entry is “inactive”.

For `CCCN(CCC)C(=O)SCC`, the Potency result is “inactive”.

In the case of `O=[N+]([O-])c1ccccc1C(F)(F)F`, the Potency result was “inactive”.

Take `COc1cc(NC(=O)CC(C)=O)c(OC)cc1Cl`: the Potency entry is “inactive”.

With `O=C(c1ccccc1)c1ccc(O)c(O)c1O`, the Potency result is “inactive”.

For the molecule `Nc1cccc(C(F)(F)F)c1`, the Potency result is “inactive”.

Regarding `CO[Si](CCCNCCN)(OC)OC`, the Potency result is “inactive and 49 µM (active)”.

In the case of `CN1Cc2c(N)cccc2C(c2ccccc2)C1` (stereo not given), the Potency result is “inactive”.

On to `Cc1ccccc1Cl`, for which the Potency result is “inactive”.

Regarding `O=C(NCC1CCCCN1)c1cc(OCC(F)(F)F)ccc1OCC(F)(F)F` (stereo not given), the Potency result was “inactive”.

In the case of `CCCCCNCCCCC`, the Potency entry was “inactive”.

For `CC(C=O)Cc1ccc(C(C)(C)C)cc1` (stereo not given), the Potency result is “inactive”.

Turning to `c1cnc2c(c1)ccc1cccnc12`, the Potency result is “inactive”.

As for `COc1ccc2cc3[n+](cc2c1OC)CCc1cc2c(cc1-3)OCO2`, the Potency entry was “inactive”.

Consider `O=Cc1ccc(CO)o1`, for which the Potency entry was “inactive”.

Turning to `CCOC(=O)c1ccc(O)cc1`, the Potency result is “inactive”.

Take `CS(=O)(=O)c1ccc(Cl)cc1`: the “cytotoxicity increase” value was 0.852% (inactive).

For the molecule `CC/C(C)=N/O`, the Potency result was “inactive”.

For `CC[N+](CC)(CC(=O)Nc1c(C)cccc1C)Cc1ccccc1`, the Potency result was “inactive”.

Take `C[Si](C)(C)N[Si](C)(C)C`: the Potency result is “inactive”.

Consider `CC(CN1c2ccccc2Sc2ccccc21)N(C)C` (stereo not given), for which the Potency is 55.5 µM (active) and 49 µM (active) and 23.9 µM (active).

Take `CCCCCCCCC(=O)O`: the Potency entry is “inactive”.
